High-throughput results: PubChem BioAssay, National Center for Advancing Translational Sciences (NCATS)
VACV Venus inh = vaccinia inhibition (Venus reporter) | Vaccinia virus Venus reporter expression, fluorescence | Potency, µM (titrated, usually from 36.5 µM), for the others: at the highest dose activity change, negative = inhibition, usual class: inhibitors | actives 0.46% (n = 330,000) | AID 720580; calls by dose curve; tested in A549 cells; further: potency means the concentration at half of the fitted maximal effect; nearly all actives have a fitted effect of over 30% in size
FMDV antiviral = antivirals against foot and mouth disease virus. Potency, µM (highest dose often 57.9 µM), for the others: at the highest dose activity change, negative = inhibition, actives largely listed as inhibitors. actives 1.2% (n = 410,000). FMDV antiviral cell-based qHTS; calls by dose curve; tested in HEK293T cells; further: read-out not given here; potency means the concentration at half of the fitted maximal effect; nearly all actives have a fitted effect of over 45% in size
LASV entry inh = Lassa virus entry inhibition | AID 540256 | Lassa virus pseudotype entry inhibition, cell reporter | Potency, µM (doses to about 37.9 µM), for inactives: at the top dose activity change, negative = inhibition, most hits filed as inhibitors | actives 1.2% (n = 300,000); calls by dose curve; tested in HEK293 cells; further: potency means the concentration at half of the fitted maximal effect; nearly all actives have a fitted effect of over 50% in size
HCMV inh = inhibitors of human cytomegalovirus; HFF cells, HCMV-luciferase reporter, 72 h; stronger effect = lower value; actives 4.5% (n = 410,000); activity change, negative = inhibition, % at 57.5 µM; in the data active means activity change below about -60%; inconclusive means no clear call, values can overlap the other calls; inactive means above about -39%
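Steps: HFFs plated, 16 h 37C; compounds added; HCMV-luciferase added to MOI 1 PFU/cell; 72 h 37C; OneGlo reagent, 5 min room temperature; luminescence read, normalized to controls.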
MARV entry inh = blocks Marburg virus binding to or entry into cells | Marburg virus pseudotyped entry inhibition, cell reporter | Potency, µM (series often up to 37.8 µM), without a hit: at the top dose activity change, negative = inhibition, actives largely listed as inhibitors | actives 1.8% (n = 300,000) | AID 540276; calls by dose curve; tested in HEK293 cells; further: potency means the concentration at half of the fitted maximal effect
Vaccinia mCherry = vaccinia inhibition (mCherry reporter). Vaccinia virus mCherry reporter infection, fluorescence. actives 0.63% (n = 310,000). Potency, µM (top dose mostly 36.5 µM), for the others: at the top dose activity change, negative = inhibition, actives largely listed as inhibitors; calls by dose curve; tested in A549 cells; further: potency means the concentration at half of the fitted maximal effect; nearly all actives have a fitted effect of over 35% in size
* hit, by the source's call; i = inactive; ? = inconclusive; nt = no result given; [ ] = remark or other dose. Only some compounds are listed: those with a hit (about 6.5% of all), similar ones and a draw of the others. On the % scale 0 is the no-effect control and ±100 the full control effect.

SMILES | VACV Venus inh | FMDV antiviral | LASV entry inh | HCMV inh | MARV entry inh | Vaccinia mCherry
CC1(C(=O)NCc2ccccc2)CCC(=O)N1CCCn1ccnc1 (stereo unspecified) | 0% | -9% | nt | -99* | nt | i
CCc1nn2c(=O)c(S(=O)(=O)Nc3ccc(C)c(C)c3)c(C)nc2s1 | -24% | -1% | -9%[46.1 µM] | -88* | -3%[46.1 µM] | -29%
O=C1NC(=O)c2cc(Nc3ccccc3)c(Nc3ccccc3)cc21 | ? | nt | ? | nt | 23µM* | ?
COc1ccc(C2Nc3ccccc3C(=O)N2Cc2ccccc2)cc1COc1ccc([N+](=O)[O-])c(C)c1 (stereo unspecified) | 4% | nt | nt | nt | nt | 40%
O=C1[C@@H]2CSCCS(=O)(=O)N2C(=O)N1C1CCCCC1 | nt | nt | 4%[46.1 µM] | -19 | nt | nt
C=CCn1cc(C(=O)NCCOC)c(=O)c2cc(S(=O)(=O)N(CC)CC)ccc21 | nt | 52% | 12µM* | -12 | 2% | nt
CCN1C(=NCc2ccco2)N[C@@H](c2ccccc2)[C@H](C(=O)OC)[C@H]1C | nt | nt | nt | nt | 13%[14.2 µM] | nt
COCCn1c(N2CCN(c3ccc(OC)cc3)CC2)nc2c1c(=O)n(C)c(=O)n2C | nt | -1% | ? | -10 | -5% | nt
COc1cc(N/N=C(\C)c2ccc(N)cc2)nc(-c2ccccc2)n1 | nt | 17% | nt | 41 | nt | nt
CCOc1ccccc1N(C)C(=O)c1c2c(nc3ccccc13)C(=O)N(C1CCCCC1)C2 | -17% | ? | -7%[46.1 µM] | -5 | nt | i
CCOc1ccccc1NC(=O)C(C)Sc1cc(-c2ccccc2)nc(C)n1 (stereo unspecified) | -12% | -20% | -13%[46.1 µM] | 16 | -22%[46.1 µM] | -16%
COc1ccccc1C(CNc1ccc(S(=O)(=O)N2CCCC2)cc1[N+](=O)[O-])N(C)C (stereo unspecified) | 10µM* | -30% | -19% | ? | ? | 8.9µM*
Cc1ccc(-n2nc3c(=O)n(CC(=O)NCCc4ccccc4C)nc(C)c3c2C)cc1 | ? | ? | 0%[46.1 µM] | -73* | ? | ?
CCOc1ccc(Nc2cc(C)nc(-n3nc(C)cc3C)n2)cc1 | 16µM* | 20µM* | ? | -84* | 0.25µM* | ?
C[C@]12CC[C@H](O)C[C@@H]1CC[C@@H]1[C@@H]2CC[C@]2(C)C(=O)CC[C@@H]12 | -12% | -29% | nt | 20 | nt | i
C=CCSc1nnc(COc2ccc(=O)n(-c3ccccc3)n2)n1CC | -13% | -2% | 8% | -93* | 16%[46.1 µM] | -1%
CCOC(=O)C(C)Oc1cccc2c(=O)n(CC(=O)NCc3ccc(F)cc3)ccc12 (stereo unspecified) | nt | -3% | nt | -65* | nt | nt
N#Cc1ccc2c(c1)C[C@]1(c3ccsc3)Oc3c(c(=O)oc4ccc(F)cc34)[C@@H]2O1 | nt | nt | ? | nt | 2%[14.2 µM] | nt
CCOc1ccc(-c2cn(-c3ccccc3OC)c(=S)[nH]2)cc1 | -18% | -7% | -17%[46.1 µM] | -80* | ? | -28%
Cc1c(Cc2ccc3c(c2)OCO3)sc(NC(=O)C2CC2)c1C(N)=O | ? | ? | 8.9µM* | 0 | 7%[46.1 µM] | ?
CCOC(=O)CSC1=NC(=O)/C(=C/c2ccc(Br)cc2)S1 | -13% | 25µM* | 5% | -29 | 8%[46.1 µM] | -2%
CCOC(=O)c1cccc(NS(=O)(=O)c2ccc(-c3cnc(C4CC4)o3)cc2)c1 | -16% | -1% | -24%[46.1 µM] | 13 | nt | -27%
O=C1NCN(c2ccccc2)C12CCNCC2 | nt | ? | 0% | 21 | 0% | nt
CC(C)N(c1cc(=O)nc2ccccn12)C(C)C | nt | nt | nt | -7 | nt | nt
CN(C)CCCN(C(=O)c1ccc2c(c1)CCCC2)c1nc2ccc(F)cc2s1 | ? | -6% | 16µM* | -29 | ? | ?
COc1ccc(CC(=O)N2CCc3cc(OC)c(OC)cc3C2COc2ccc(F)cc2)cc1 (stereo unspecified) | -5% | -16% | ? | 10 | nt | -2%
CCOC(=O)c1cc(C#N)c(N2CCNCC2)nc1C(F)(F)F | 0% | -2% | 13%[46.1 µM] | -24 | 13%[46.1 µM] | 6%
CCOc1ccccc1N(CC(=O)N1CCOCC1)S(=O)(=O)c1ccc(SC)cc1 | 12% | 83% | 5.6µM* | 8 | ? | i
C=CCn1c(C)cc(C(=O)Cn2c(C(C)O)nc3ccccc32)c1C (stereo unspecified) | -29% | ? | -28% | -66* | -15%[46.1 µM] | -25%
COc1ccccc1C1Nc2ccccc2-n2c(-c3ccccc3)c3c(=O)n(C)c(=O)n(C)c3c21 (stereo unspecified) | -16% | ? | ? | -96* | ? | -7%
